# Inconclusive results are not listed. A call without a number means that no potency is given here. Activity calls are given as the source filed them. Calls come from the whole dose curve; as a rule, active = well fitted inhibition curve with a large enough effect; inconclusive = small, poorly fitted or top-dose-only effect; inactive = flat fitted curve, though single readings scatter.
# Biological target: Ubiquitin carboxyl-terminal hydrolase 1 (Homo sapiens) (UniProt O94782)
# Test: Inhibitors of USP1/UAF1: Pilot qHTS (AID 504865);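 note: rhodamine fluorescence freed from ubiquitin-rhodamine substrate followed over time; top concentration of the series differs between compounds; nearly all actives have a fitted effect of over 35% in size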
# Details: purified USP1/UAF1, Ub-rhodamine cleavage fluorescence; series mostly up to 114 µM
# Summary of the method: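 Kinetic fluorescence assay: 1nM USP1/UAF1, 15 min compound preincubation, then 150nM Ub-Rho; 480/540 nm.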
# Sequence of Ubiquitin carboxyl-terminal hydrolase 1 (Homo sapiens) (O94782 whole entry, looked up): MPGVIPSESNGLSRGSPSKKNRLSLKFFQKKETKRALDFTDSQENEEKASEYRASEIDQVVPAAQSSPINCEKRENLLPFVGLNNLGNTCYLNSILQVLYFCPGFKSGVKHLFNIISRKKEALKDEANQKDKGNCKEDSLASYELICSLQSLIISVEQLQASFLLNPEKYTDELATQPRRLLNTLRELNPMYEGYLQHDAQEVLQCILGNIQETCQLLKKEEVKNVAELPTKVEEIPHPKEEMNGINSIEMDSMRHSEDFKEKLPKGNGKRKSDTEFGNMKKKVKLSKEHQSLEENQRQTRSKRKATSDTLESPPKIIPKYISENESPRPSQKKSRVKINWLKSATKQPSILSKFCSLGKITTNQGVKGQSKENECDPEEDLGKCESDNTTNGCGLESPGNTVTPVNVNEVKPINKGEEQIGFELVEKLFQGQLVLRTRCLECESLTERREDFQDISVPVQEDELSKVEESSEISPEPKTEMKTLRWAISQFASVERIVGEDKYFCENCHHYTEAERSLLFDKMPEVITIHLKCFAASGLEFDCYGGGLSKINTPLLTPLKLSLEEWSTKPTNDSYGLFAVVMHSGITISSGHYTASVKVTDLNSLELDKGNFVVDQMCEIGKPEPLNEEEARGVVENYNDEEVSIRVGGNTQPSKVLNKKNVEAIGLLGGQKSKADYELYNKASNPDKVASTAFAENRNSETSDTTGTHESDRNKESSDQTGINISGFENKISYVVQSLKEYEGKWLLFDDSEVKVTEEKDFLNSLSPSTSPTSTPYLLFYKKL
row,Structure (SMILES),Potency
1,CCc1nnc(NS(=O)(=O)c2ccc(N)cc2)s1,inactive
2,Cc1ccsc1/C=C/C1=NCCCN1C,inactive
3,NS(=O)(=O)c1cc(-c2nn[nH]n2)c(NCc2cccs2)cc1Cl,inactive
4,CN1CCCN=C1COC(=O)C(O)(c1ccccc1)C1CCCCC1 (stereo not given),inactive
5,NC(=O)CCCCC1CCSS1 (stereo not given),inactive
6,Cc1onc(-c2ccccc2)c1-c1ccc(S(N)(=O)=O)cc1,inactive
7,NC(=O)CC[C@@H](N)C(=O)O,inactive
8,CC(=O)Nc1ccc(OCCOCCOc2ccc(NC(C)=O)cc2)cc1,inactive
9,CC(O)CCCCn1c(=O)c2c(ncn2C)n(C)c1=O (stereo not given),inactive
10,CC(=O)NCc1c(I)c(NC(C)=O)c(I)c(C(=O)O)c1I,inactive
11,OCc1ccc(Cl)cc1Cl,inactive
12,CCCCCCCCCCCCCCCCN,inactive
13,COC(=O)c1cccnc1,inactive
14,NS(=O)(=O)c1ccc(C(=O)O)cc1,inactive
15,O=C(O)Cc1cn(-c2ccccc2)nc1-c1ccc(Cl)cc1,inactive
16,COc1ccc2cc(CCC(C)=O)ccc2c1,inactive
17,CCCCC1(COC(=O)CCC(=O)O)C(=O)N(c2ccccc2)N(c2ccccc2)C1=O,inactive
18,Cc1ccccc1N=Nc1ccc(N=Nc2c(O)ccc3ccccc23)c(C)c1,inactive

row,Structure (SMILES),Potency
1,O=C(O)c1cc(=O)c2ccccc2o1,inactive
2,CC(=O)N(CC(O)CO)c1c(I)c(C(=O)NCC(O)CO)c(I)c(C(=O)NCC(O)CO)c1I (stereo not given),inactive
3,O=C(CN1CCNCC1)NC1CCCCC1,inactive
4,COc1ccc(C(=O)NCc2ccc(OCCN(C)C)cc2)cc1OC,inactive
5,Cn1c([N+](=O)[O-])cnc1COC(N)=O,inactive
6,Cc1ccc(S(=O)(=O)NC(=O)NC2CCCCC2)cc1,inactive
7,CCc1cccc(CC)c1NC(=O)CN(CC(=O)O)CC(=O)O,inactive
8,CCOC(=O)c1cccnc1,inactive
9,Cc1cc(C)c(NC(=O)CN(CC(=O)O)CC(=O)O)c(C)c1Br,inactive
10,O=C(O)c1ccc[n+]([O-])c1,inactive
11,O=C(O)CCCc1ccccc1,inactive
12,O=C(O)COC(=O)Cc1ccccc1Nc1c(Cl)cccc1Cl,inactive
13,CN1C(C)(C)CCCC1(C)C,inactive
14,O=C1CC[C@@H](C(=O)O)N1,inactive
15,O=C(NCCCN1CCOCC1)c1ccc(Cl)cc1,inactive
16,O=C(CCBr)N1CCN(C(=O)CCBr)CC1,inactive
17,COc1ccc(NS(=O)(=O)c2ccc(N)cc2)nn1,inactive

# From PubChem BioAssay (NCATS)
